Results: PubChem BioAssay (NCI)
This is part of a sample that, as a whole, favours compounds with a hit. Of some 83,000 tested, about 20% had one in any assay.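 Single-dose data. Exposure time 48 hours. Values below 10 considered active.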 Activity calls are given as the source filed them.

Columns and labels:
Assay in all cases: NCI-60 one-dose screen, 48 h (100 = growth as untreated, 0 = no growth, -100 = all killed)
Conditions in all cases: 10 µM unless noted
NCI/ADR-RES ovarian = system: NCI/ADR-RES ovarian
T-47D breast = system: T-47D breast
BT-549 breast = system: BT-549 breast
MDA-MB-435 melanoma = system: MDA-MB-435 melanoma
SW-620 colon = system: SW-620 colon
MCF7 breast = system: MCF7 breast
HCT-116 colon = system: HCT-116 colon
HCC-2998 colon = system: HCC-2998 colon
KM12 colon = system: KM12 colon

Measured: growth

O=C(O)CNC(=O)C(Cl)(Cl)Cl
inactive: NCI/ADR-RES ovarian 108% | T-47D breast 94.5% | BT-549 breast 103% | MDA-MB-435 melanoma 97.8% | SW-620 colon 94.8% | MCF7 breast 91.1% | HCT-116 colon 107% | HCC-2998 colon 104% | KM12 colon 101%

CC(C)(C)N1CC1C#N (configuration not stated)
inactive: NCI/ADR-RES ovarian 106% | T-47D breast 89.3% | BT-549 breast 103% | MDA-MB-435 melanoma 108% | SW-620 colon 103% | MCF7 breast 100% | HCT-116 colon 100% | HCC-2998 colon 98.8% | KM12 colon 99.2%

C1CCC2(CC1)OOCNCOO2
inactive: NCI/ADR-RES ovarian 101% | T-47D breast 89.8% | BT-549 breast 106% | MDA-MB-435 melanoma 101% | SW-620 colon 103% | MCF7 breast 45.7% | HCT-116 colon 92.8% | HCC-2998 colon 106% | KM12 colon 95.9%

CC[CH2][Sn]([Cl])([Cl])[CH2]CC
active: T-47D breast -3.16%
inactive: NCI/ADR-RES ovarian 106% | BT-549 breast 60.7% | MDA-MB-435 melanoma 79.8% | SW-620 colon 36.9% | MCF7 breast 50.4% | HCT-116 colon 79.9% | HCC-2998 colon 87.7% | KM12 colon 101%

COC(=O)C1CCC(NC(=O)c2csc([C@@H](C[C@H](C(C)C)N(C)C(=O)[C@@H](NC(=O)[C@H]3CCCCN3C)C(C)C)OC(C)=O)n2)CC1 (some centres not stated)
inactive: NCI/ADR-RES ovarian 11.8% | T-47D breast 64.4% | SW-620 colon 28.1% | MCF7 breast 19.4% | HCC-2998 colon 20.2%
active: BT-549 breast -20.7% | MDA-MB-435 melanoma -48.5% | HCT-116 colon 5.04% | KM12 colon 9.7%

CC1[C@H](C)OC(=O)CC(O)CC(O)CC(O)CCC(O)C(O)C[C@]2(O)CC(O)C(C(=O)O)C(CC(OC3O[C@H](C)[C@@H](O)[C@H](N)[C@@H]3O)/C=C/C=C/C=C/C=C/CC/C=C/C=C/[C@H](C)[C@H]1O)O2 (some centres not stated)
inactive: NCI/ADR-RES ovarian 93.2% | T-47D breast 108% | BT-549 breast 105% | MDA-MB-435 melanoma 102% | SW-620 colon 99.5% | MCF7 breast 104% | HCT-116 colon 97% | HCC-2998 colon 103% | KM12 colon 106%

CC(=O)O[C@H]1C(=O)[C@@]2(C)[C@H]([C@H](OC(=O)c3ccccc3)[C@]3(O)C[C@H](OC(=O)[C@H](OC(=O)OC[C@@H]4COC(C)(C)O4)[C@@H](NC(=O)c4ccccc4)c4ccccc4)C(C)=C1C3(C)C)[C@]1(OC(C)=O)CO[C@@H]1C[C@@H]2O
inactive: NCI/ADR-RES ovarian 80.9% | T-47D breast 25.5% | BT-549 breast 12.5% | SW-620 colon 26.5% | MCF7 breast 11% | KM12 colon 10.7%
active: MDA-MB-435 melanoma -77.7% | HCT-116 colon 5.09% | HCC-2998 colon -4.98%

CC(C)COC(C[N+](=O)[O-])C(Cl)(Cl)Cl (configuration not stated)
inactive: NCI/ADR-RES ovarian 94.2% | T-47D breast 111% | BT-549 breast 106% | MDA-MB-435 melanoma 111% | SW-620 colon 107% | MCF7 breast 98.8% | HCT-116 colon 111% | HCC-2998 colon 102% | KM12 colon 104%

O=C(c1cccc(O)c1O)c1cn(Cc2ccc(F)cc2)c2cccc(O)c12
inactive: NCI/ADR-RES ovarian 19.3% | T-47D breast 34.5% | BT-549 breast 41.4% | MDA-MB-435 melanoma 14.2% | SW-620 colon 37.1% | MCF7 breast 26.9% | HCT-116 colon 30.7% | HCC-2998 colon 35.6% | KM12 colon 44.1%

COc1ccc(-n2c(C)nc3cc(OC)c(OC)cc3c2=O)cc1OC
inactive: NCI/ADR-RES ovarian 102% | T-47D breast 91.4% | BT-549 breast 102% | MDA-MB-435 melanoma 104% | SW-620 colon 105% | MCF7 breast 91.8% | HCT-116 colon 98.7% | HCC-2998 colon 109% | KM12 colon 104%

CN1CC(CNC(=O)OCc2ccccc2)CC2c3cccc4c3c(cn4C)CC21 (configuration not stated)
inactive: NCI/ADR-RES ovarian 44.2% | T-47D breast 31.6% | BT-549 breast 50% | SW-620 colon 35.9% | HCT-116 colon 31.7% | KM12 colon 38.1%
active: MDA-MB-435 melanoma 3% | MCF7 breast -55.3% | HCC-2998 colon -66.9%

CCCOC(=O)N[C@H]1CCc2c(Br)c(OC)c(OC)c(OC)c2-c2ccc(SC)c(=O)cc21
active: BT-549 breast 2.53% | MDA-MB-435 melanoma -49.4% | HCT-116 colon -12.6% | KM12 colon -15.7%
inactive: NCI/ADR-RES ovarian 10.4% | T-47D breast 51.5% | SW-620 colon 15.3% | MCF7 breast 10% | HCC-2998 colon 16.2%

CC1CN1CCCCN1CC1C (configuration not stated)
inactive: NCI/ADR-RES ovarian 108% | T-47D breast 101% | BT-549 breast 103% | MDA-MB-435 melanoma 111% | SW-620 colon 105% | MCF7 breast 93.8% | HCT-116 colon 95.7% | HCC-2998 colon 94.2% | KM12 colon 104%

O=[N+]([O-])c1cc(I)cc([N+](=O)[O-])c1
inactive: NCI/ADR-RES ovarian 96.6% | T-47D breast 95.8% | BT-549 breast 101% | MDA-MB-435 melanoma 101% | SW-620 colon 106% | MCF7 breast 80.7% | HCT-116 colon 94.8% | HCC-2998 colon 104% | KM12 colon 102%

C[C@]12C[C@@H](CO)[C@H](O)C[C@@H]1CC[C@@H]1[C@@H]2CC[C@]2(C)[C@@H](O)CC[C@@H]12
inactive: NCI/ADR-RES ovarian 99.6% | T-47D breast 104% | BT-549 breast 78.9% | MDA-MB-435 melanoma 105% | SW-620 colon 101% | MCF7 breast 121% | HCT-116 colon 103% | HCC-2998 colon 97.9% | KM12 colon 101%

COC(=O)CC12CC(NC(=O)c3csc([C@@H](C[C@H](C(C)C)N(C)C(=O)[C@@H](NC(=O)[C@H]4CCCCN4C)C(C)C)OC(C)=O)n3)(C1)C2
inactive: T-47D breast 64.4% | SW-620 colon 29% | MCF7 breast 20.4% | HCC-2998 colon 10.5% | KM12 colon 11.1%
active: NCI/ADR-RES ovarian -24.1% | BT-549 breast -19.8% | MDA-MB-435 melanoma -39.8% | HCT-116 colon 9.61%

CC(=O)Oc1ccccc1C(=O)NCCC[Se]C#N
inactive: NCI/ADR-RES ovarian 14.4% | T-47D breast 83.3% | SW-620 colon 72.9% | MCF7 breast 14.5% | HCC-2998 colon 97.9% | KM12 colon 29.6%
active: BT-549 breast -97% | MDA-MB-435 melanoma 3.02% | HCT-116 colon 0.0792%

COc1ccc(/C=C/c2cc(OC)c(OC)c(OC)c2)cc1NC(=O)/C=C/c1ccc(F)cc1
active: NCI/ADR-RES ovarian -3.74% | MDA-MB-435 melanoma -41.4%
inactive: T-47D breast 32.1% | BT-549 breast 35.1% | SW-620 colon 30.5% | MCF7 breast 20.6% | HCT-116 colon 23% | HCC-2998 colon 17.2% | KM12 colon 25%

CC1=C(CNO)C2=C(C)C3(CC3)[C@@](C)(O)C(=O)C2=C1
active: T-47D breast -3.61% | BT-549 breast -13% | HCT-116 colon 2.04% | HCC-2998 colon -33.4%
inactive: NCI/ADR-RES ovarian 29.7% | MDA-MB-435 melanoma 92.1% | SW-620 colon 65.7% | MCF7 breast 10.6% | KM12 colon 70%

C=CC[PH+](c1ccccc1)c1ccccc1.C=CC[PH+](c1ccccc1)c1ccccc1.[Cl][Pt][Cl]
active: T-47D breast 0.0943% | SW-620 colon 2.38% | HCT-116 colon 3.92%
inactive: NCI/ADR-RES ovarian 97% | BT-549 breast 78% | MDA-MB-435 melanoma 64.9% | MCF7 breast 31.9% | HCC-2998 colon 94.9% | KM12 colon 77.8%

CCOP(=O)(Cc1ccc(C#N)cc1)OCC
inactive: NCI/ADR-RES ovarian 108% | T-47D breast 101% | BT-549 breast 109% | MDA-MB-435 melanoma 114% | SW-620 colon 99.9% | MCF7 breast 88.6% | HCT-116 colon 84.5% | HCC-2998 colon 110% | KM12 colon 107%

C[C@@]1(CCCCCCCCCc2ccc(O)cc2)C[C@]2(C)OC(=O)C[C@@H]2OO1
inactive: NCI/ADR-RES ovarian 53.4% | T-47D breast 83.9% | BT-549 breast 102% | MDA-MB-435 melanoma 109% | SW-620 colon 103% | MCF7 breast 117% | HCT-116 colon 77.5% | HCC-2998 colon 105% | KM12 colon 127%

CC12CCC=CC1CCC1C2CCC2(C)C(c3ccc(=O)oc3)CCC12O (configuration not stated)
active: NCI/ADR-RES ovarian -51.5% | T-47D breast -13.6% | BT-549 breast -65.2% | MDA-MB-435 melanoma -95.2% | SW-620 colon -36.7% | MCF7 breast -30.6% | HCT-116 colon -64.2% | HCC-2998 colon -21.5% | KM12 colon -55.7%

CCNc1nc(Cl)nc(NCC)n1
inactive: NCI/ADR-RES ovarian 101% | T-47D breast 91% | BT-549 breast 108% | MDA-MB-435 melanoma 94.8% | SW-620 colon 101% | MCF7 breast 98.7% | HCT-116 colon 88.1% | HCC-2998 colon 104% | KM12 colon 106%

C[C@]12CCc3sc(-c4ccccc4O)nc3C1=CC[C@@H]1[C@@H]2CC[C@]2(C)C(=O)CC[C@@H]12
inactive: NCI/ADR-RES ovarian 106% | T-47D breast 90.1% | BT-549 breast 110% | MDA-MB-435 melanoma 102% | SW-620 colon 103% | MCF7 breast 93.3% | HCT-116 colon 104% | HCC-2998 colon 111% | KM12 colon 107%

O=C(CCCC1CCCCC1)OCC(Cl)(Cl)Cl
inactive: NCI/ADR-RES ovarian 102% | T-47D breast 101% | BT-549 breast 117% | MDA-MB-435 melanoma 111% | SW-620 colon 107% | MCF7 breast 95.5% | HCT-116 colon 103% | HCC-2998 colon 88.4% | KM12 colon 105%

Cc1cnc(/C=C/C(=O)O)cc1-c1cc2c(cc1C)C(C)(C)CCC2(C)C
inactive: NCI/ADR-RES ovarian 78.7% | T-47D breast 80.3% | BT-549 breast 69% | MDA-MB-435 melanoma 83.8% | SW-620 colon 86.6% | MCF7 breast 21.8% | HCT-116 colon 57.2% | HCC-2998 colon 85.3% | KM12 colon 57.3%

CCCC(=O)O[C@@H]1C[C@H]2C[C@@H](O[C@@H]3O[C@@H](C)[C@@H](O)[C@@H](O)[C@H]3OC)C[C@@H](C[C@@H](C)/C=C/C=C\C[C@@H]3O[C@@H](C[C@@H]3C)[C@@H](O)C[C@H]3C[C@@]1(O)C(=O)O3)O2
inactive: NCI/ADR-RES ovarian 67.6% | T-47D breast 17.4% | BT-549 breast 46.9% | MDA-MB-435 melanoma 59.1% | SW-620 colon 87.4% | MCF7 breast 25.7% | HCT-116 colon 56.3% | HCC-2998 colon 59.4% | KM12 colon 65.3%
